Assay [1] is described as follows: antimalarial activity against Dd2 strain (AID 2302;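 active means growth inhibition above 50% at the single 2 µM test dose, taken to imply half-maximal potency below 2 µM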;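 further: 0% = DMSO untreated growth and 100% = chloroquine plus artemisinin killed control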). Particulars: P. falciparum Dd2 in RBCs, LDH growth readout, 72 h; at 2 µM; stronger effect = higher value.
A short description of assay [2]: human hepatoma cell viability loss – ATP luminescence, cytotoxicity control for P. falciparum antimalarial project, primary screen (AID 2303;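 active means inhibition above 50%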;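 further: 0% = DMSO wells and 100% = digitonin-killed cells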). Particulars: HepG2 viability, 24-48 h, at 10 µM, stronger effect = higher value.
For assay [3], the target named is L-lactate dehydrogenase (Plasmodium falciparum (isolate CDC / Honduras)) (UniProt Q27743). Nature of the assay: PfLDH activity inhibition – cell lysate, 3D7 strain, counter-screen for P. falciparum growth inhibition project (AID 2304).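 Further: 0% = vehicle and 100% = reference inhibitor.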 Particulars: P. falciparum 3D7 crude extract, LDH APAD/NBT absorbance; at 2 µM; stronger effect = higher value. (A counterscreen serves to expose hits that act by an unwanted route or on another target.)
Chain of L-lactate dehydrogenase (Plasmodium falciparum (isolate CDC / Honduras)) (Q27743 whole entry, looked up): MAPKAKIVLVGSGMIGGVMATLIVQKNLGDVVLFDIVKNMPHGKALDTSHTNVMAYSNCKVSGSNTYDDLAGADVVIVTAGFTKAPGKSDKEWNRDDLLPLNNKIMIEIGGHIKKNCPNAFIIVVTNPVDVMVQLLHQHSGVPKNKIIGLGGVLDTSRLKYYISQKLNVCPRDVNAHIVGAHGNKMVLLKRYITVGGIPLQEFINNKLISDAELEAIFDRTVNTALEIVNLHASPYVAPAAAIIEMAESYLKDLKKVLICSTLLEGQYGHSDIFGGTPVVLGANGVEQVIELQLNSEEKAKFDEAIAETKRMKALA

The nature of assay [4]: inhibition of 3D7 malaria parasite growth – strain 3D7 (AID 2306).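 Further: 0% = DMSO wells and 100% = chloroquine plus artemisinin control wells.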 Particulars: P. falciparum 3D7 erythrocytic growth, LDH absorbance, 72 h; at 2 µM; stronger effect = higher value.
In assay [5] the target is Calcium-dependent protein kinase 1 (Plasmodium falciparum (isolate 3D7)) (UniProt P62344). Nature of the assay: PfCDPK1 kinase inhibitors, biochemical, TCAMS library (AID 1159585; cut-off not given, nearly all actives have IC50 up to about 0.98 µM;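 further: inhibitors leave more ATP so luminescence rises with inhibition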). The conditions noted are these: recombinant PfCDPK1, Kinase-Glo ATP depletion luminescence. In general terms: In Kinase-Glo more light means more ATP remaining.
Chain of Calcium-dependent protein kinase 1 (Plasmodium falciparum (isolate 3D7)) (P62344 whole entry, looked up): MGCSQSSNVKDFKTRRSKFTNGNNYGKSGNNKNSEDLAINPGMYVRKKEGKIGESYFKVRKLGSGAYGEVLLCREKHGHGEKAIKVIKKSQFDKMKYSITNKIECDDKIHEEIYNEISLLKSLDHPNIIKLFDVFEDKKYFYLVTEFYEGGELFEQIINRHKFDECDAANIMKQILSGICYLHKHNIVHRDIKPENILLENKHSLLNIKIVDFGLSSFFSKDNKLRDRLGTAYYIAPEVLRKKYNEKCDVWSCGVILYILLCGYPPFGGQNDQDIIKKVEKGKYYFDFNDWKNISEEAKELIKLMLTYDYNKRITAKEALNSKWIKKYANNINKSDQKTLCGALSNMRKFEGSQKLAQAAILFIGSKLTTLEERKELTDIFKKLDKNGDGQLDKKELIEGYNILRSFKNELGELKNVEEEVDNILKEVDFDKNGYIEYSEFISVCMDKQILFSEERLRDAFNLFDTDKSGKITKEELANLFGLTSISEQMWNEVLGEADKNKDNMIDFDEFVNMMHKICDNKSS
Assay [6] deals with Plasmodium falciparum protein kinase 6 (PK6, PF3D7_1337100) (UniProt Q8IDW1). The experiment in a line: PfPK6 kinase inhibitors, biochemical, TCAMS library (AID 1159586). The conditions noted are these: recombinant PfPK6, Kinase-Glo ATP depletion luminescence.
Chain of Plasmodium falciparum protein kinase 6 (PK6, PF3D7_1337100) (Q8IDW1 1-305): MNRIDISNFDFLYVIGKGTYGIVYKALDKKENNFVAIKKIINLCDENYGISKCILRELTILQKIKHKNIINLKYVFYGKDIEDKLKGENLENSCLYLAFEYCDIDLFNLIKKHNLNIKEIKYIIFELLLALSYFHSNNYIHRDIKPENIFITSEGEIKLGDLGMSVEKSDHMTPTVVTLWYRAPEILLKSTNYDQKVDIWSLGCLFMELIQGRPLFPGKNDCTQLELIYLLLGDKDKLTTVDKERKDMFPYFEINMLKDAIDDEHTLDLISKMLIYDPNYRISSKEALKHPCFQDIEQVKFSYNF
The target in assay [7] is Protein kinase 7 (PK7), Plasmodium falciparum 3D7 (PF3D7_0213400) (UniProt Q7YTF7). Nature of the assay: inhibition of Plasmodium PK7 catalytic activity – biochemical, TCAMS antimalarial set, Kinase-Glo luminescence (AID 1159587). The conditions noted are these: recombinant PfPK7, Kinase-Glo ATP depletion luminescence.
Chain of Protein kinase 7 (PK7), Plasmodium falciparum 3D7 (PF3D7_0213400) (Q7YTF7 1-343): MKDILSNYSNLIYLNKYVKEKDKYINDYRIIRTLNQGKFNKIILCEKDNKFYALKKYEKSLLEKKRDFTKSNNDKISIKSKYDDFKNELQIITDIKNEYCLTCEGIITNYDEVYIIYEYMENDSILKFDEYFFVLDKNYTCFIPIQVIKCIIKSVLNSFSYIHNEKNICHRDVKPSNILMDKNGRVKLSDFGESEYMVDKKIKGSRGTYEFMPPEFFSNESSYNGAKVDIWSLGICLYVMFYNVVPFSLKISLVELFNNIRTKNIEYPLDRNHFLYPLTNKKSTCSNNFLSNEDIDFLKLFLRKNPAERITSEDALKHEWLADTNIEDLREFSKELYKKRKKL
Assay [8] deals with Calcium-dependent protein kinase 4 (Plasmodium falciparum (isolate 3D7)) (UniProt Q8IBS5). The experiment in a line: PfCDPK4 kinase inhibitors, biochemical, TCAMS library (AID 1159588; cut-off not given, nearly all actives have IC50 up to about 0.91 µM). Particulars: recombinant PfCDPK4, Kinase-Glo ATP depletion luminescence.
Chain of Calcium-dependent protein kinase 4 (Plasmodium falciparum (isolate 3D7)) (Q8IBS5 whole entry, looked up): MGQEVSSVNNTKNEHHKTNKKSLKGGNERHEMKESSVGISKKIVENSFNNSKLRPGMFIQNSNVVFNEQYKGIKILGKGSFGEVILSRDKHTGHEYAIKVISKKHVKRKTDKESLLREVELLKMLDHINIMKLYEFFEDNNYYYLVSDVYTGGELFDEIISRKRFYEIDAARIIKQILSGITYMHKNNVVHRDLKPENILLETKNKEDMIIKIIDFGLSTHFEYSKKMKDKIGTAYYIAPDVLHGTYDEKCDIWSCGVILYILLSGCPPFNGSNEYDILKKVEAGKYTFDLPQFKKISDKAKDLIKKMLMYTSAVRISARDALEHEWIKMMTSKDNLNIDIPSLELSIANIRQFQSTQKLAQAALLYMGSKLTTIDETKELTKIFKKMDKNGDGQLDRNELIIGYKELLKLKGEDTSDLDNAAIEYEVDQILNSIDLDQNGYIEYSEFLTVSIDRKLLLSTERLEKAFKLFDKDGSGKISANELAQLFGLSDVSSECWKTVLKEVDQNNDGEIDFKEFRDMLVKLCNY

A number with no mark means an inactive call. For some of these results: Results with a measured potency or affinity are listed apart. The source made the active and inactive calls. Unless noted, how the calls were made is not given here.

Broadly, the inhibition is the relative decrease from the control value, in per cent.

`O=C(Nc1cc(C(F)(F)F)cc(C(F)(F)F)c1)c1cc(C(F)(F)F)cc(C(F)(F)F)c1`: the values for the growth inhibition in assay [1] and in assay [4] were 86% (active) and 101% (active), respectively. The inhibition was 21% in assay [2] and 2% in assay [3]. The outcome in assay [5], in assay [6], in assay [7] and in assay [8] was inactive.
With `O=C(/C=C/c1ccc(Cl)c(Cl)c1)NCCCCCN1CCC(CCNC(=O)/C=C/c2cc(C(F)(F)F)ccc2F)CC1`, the growth inhibition was 46% in assay [1] and 98% (active) in assay [4]. The inhibition in assay [2] is 25%; in assay [3] it was -5%. Also, the result in assay [5], in assay [6], in assay [7] and in assay [8] was inactive.
For `COc1ccc(-c2cc(C(=O)Nc3ccc4nc(-c5ccccc5)[nH]c4c3)[nH]n2)cc1`, the growth inhibition was 78% (active) in assay [1] and 90% (active) in assay [4]. Also, the inhibition is 77% (active) in assay [2] and 3% in assay [3]. The outcome in assay [5], in assay [6], in assay [7] and in assay [8] was inactive.
With `CC(=O)Nc1cccc(C(=O)Nc2cccc(-c3csc(-c4nc5ccccc5[nH]4)c3)c2)c1`, the results for the growth inhibition in assay [1] and in assay [4] were 97% (active) and 96% (active), respectively. In addition, the inhibition was 39% in assay [2] and 1% in assay [3]. In addition, the result in assay [5], in assay [6], in assay [7] and in assay [8] was inactive.
In the case of `c1ccc2c(CNCCCCCCNCc3c(OCC4CC4)ccc4ccccc34)c(OCC3CC3)ccc2c1`, the figures for the growth inhibition in assay [1] and in assay [4] were 97% (active) and 93% (active), respectively. For the same molecule, the figures for the inhibition in assay [2] and in assay [3] were 100% (active) and -8%, respectively. Besides, the result in assay [5], in assay [6], in assay [7] and in assay [8] was inactive.
Regarding `CCOC(=O)N/N=C/[C@H](CCc1ccccc1)NC(=O)[C@H](CC(C)C)NC(=O)c1cc2cccc(OC)c2o1`, the growth inhibition in assay [1] was 58% (active); in assay [4], 84% (active). Further, the inhibition in assay [2] is 3%; in assay [3], 2%. Besides, the outcome in assay [5], in assay [6], in assay [7] and in assay [8] was inactive.
Turning to `CS(=O)(=O)NCCCNCc1cccc(-c2cccc(-c3nc4ccc(C(F)(F)F)cc4[nH]3)c2)c1`, the results for the growth inhibition in assay [1] and in assay [4] were 100% (active) and 99% (active), respectively. Besides, the inhibition in assay [2] is 17%; in assay [3], 5%. Moreover, the outcome in assay [5], in assay [6], in assay [7] and in assay [8] was inactive.
Regarding `Cc1cc(NC(=O)NCCN2CCC(NC(=O)c3cccc(Br)c3)C2)c2ccccc2n1` (stereo not given), the growth inhibition is 60% (active) in assay [1] and 100% (active) in assay [4]. The inhibition is -2% in assay [2] and -1% in assay [3]. The outcome in assay [5], in assay [6], in assay [7] and in assay [8] was inactive.
For the molecule `C[C@H](Cc1ccc(S(=O)(=O)c2ccc(C[C@@H](C)NC[C@H](O)c3cccc(Cl)c3)cc2)cc1)NC[C@H](O)c1cccc(Cl)c1`, the growth inhibition in assay [1] is 98% (active); in assay [4], 99% (active). Moreover, the inhibition was 100% (active) in assay [2] and -9% in assay [3]. Also, the outcome in assay [5], in assay [6], in assay [7] and in assay [8] was inactive.
In the case of `NC1=NC2(CCCCC2)N(OCCCCCCN2C(=O)c3ccccc3C2=O)C(N)=N1`, the growth inhibition was 16% in assay [1] and 98% (active) in assay [4]. In addition, the inhibition was 20% in assay [2] and 1% in assay [3]. For the same molecule, the outcome in assay [5], in assay [6], in assay [7] and in assay [8] was inactive.
Consider `COc1cc(OC)c(NC(=O)COc2ccc(C)cc2)cc1Cl`, for which the growth inhibition in assay [1] was 90% (active); in assay [4], 86% (active). Also, the inhibition was -7% in assay [2] and 3% in assay [3]. Besides, the outcome in assay [5], in assay [6], in assay [7] and in assay [8] was inactive.
`O=C(/C=C/c1ccc(Cl)c(Cl)c1)NCCCCCN1CCC(c2c[nH]c3ccccc23)CC1`: the growth inhibition in assay [1] is 7%; in assay [4], 99% (active). The figures for the inhibition in assay [2] and in assay [3] were 33% and -2%, respectively. Moreover, the result in assay [5], in assay [6], in assay [7] and in assay [8] was inactive.
As to `O=C(Cc1ccc(NC(=O)c2ccc(O)c(-c3ccc(Cl)c(Cl)c3)c2)cc1)NCCN1CCCCC1`, the growth inhibition is 63% (active) in assay [1] and 95% (active) in assay [4]. For the same molecule, the figures for the inhibition in assay [2] and in assay [3] were 12% and -4%, respectively. Besides, the result in assay [5], in assay [6], in assay [7] and in assay [8] was inactive.
For the molecule `NC(=NCc1ccccc1)Nc1nc(-c2ccc(OCCCn3ccnc3)cc2)cs1`, the growth inhibition in assay [1] was 55% (active); in assay [4] it was 100% (active). Further, the inhibition in assay [2] is 10%; in assay [3], 2%. The result in assay [5], in assay [6], in assay [7] and in assay [8] was inactive.
As to `CC(C)CCN=C(N)Nc1ccc(OCCCOc2ccc(NC(N)=NCCC(C)C)cc2)cc1`, the growth inhibition in assay [1] was 95% (active); in assay [4], 100% (active). The inhibition is 0% in assay [2] and -3% in assay [3]. Moreover, the outcome in assay [5], in assay [6], in assay [7] and in assay [8] was inactive.
As to `CCCN1CCC(c2c[nH]c3ccc(NC(=O)Nc4cccc(Cl)c4Cl)cc23)CC1`, the growth inhibition was 17% in assay [1] and 100% (active) in assay [4]. For the same molecule, the inhibition was 30% in assay [2] and 2% in assay [3]. Also, the result in assay [5], in assay [6], in assay [7] and in assay [8] was inactive.
Take `Cc1cc(NCCC(=O)NCc2cccc(F)c2)nc(Nc2ccccc2)n1`: the growth inhibition in assay [1] is 15%; in assay [4], 94% (active). Besides, the inhibition is -4% in assay [2] and -3% in assay [3]. Further, the result in assay [5], in assay [6], in assay [7] and in assay [8] was inactive.
For `CN1CCCN(Cc2cccc(-c3ccc(CNC(=O)c4cccc(Cl)c4)c(F)c3)c2)CC1`, the growth inhibition in assay [1] was 38%; in assay [4], 96% (active). The results for the inhibition in assay [2] and in assay [3] were 56% (active) and -2%, respectively. For the same molecule, the result in assay [5], in assay [6], in assay [7] and in assay [8] was inactive.
As to `Cc1[nH]c2c(NCc3ccc(F)cc3)nccc2c1C`, the growth inhibition is -3% in assay [1] and 83% (active) in assay [4]. The results for the inhibition in assay [2] and in assay [3] were 63% (active) and -3%, respectively. Besides, the outcome in assay [5], in assay [6], in assay [7] and in assay [8] was inactive.
For `CN1CCN(c2ccnc3ccc(NC(=O)c4ccc(Cl)c(Cl)c4)cc23)CC1`, the values for the growth inhibition in assay [1] and in assay [4] were 64% (active) and 100% (active), respectively. The inhibition in assay [2] was 4%; in assay [3] it was 2%. Further, the result in assay [5], in assay [6], in assay [7] and in assay [8] was inactive.
